By inhibition is commonly meant the relative decrease from the control value, in per cent.

The results in this text go back to ChEMBL document CHEMBL1961873, “Compounds: GSK PKIS; Assays: Nanosyn kinase panel” (2012).

Experiment [1] deals with Sphingosine kinase 1 (Homo sapiens) (UniProt Q9NYA1). The settings on record: at 1 µM.
The target of experiment [2] is T1, Sphingosine kinase 2 (Homo sapiens) (UniProt Q9NRA0).
T1 sequence (whole entry): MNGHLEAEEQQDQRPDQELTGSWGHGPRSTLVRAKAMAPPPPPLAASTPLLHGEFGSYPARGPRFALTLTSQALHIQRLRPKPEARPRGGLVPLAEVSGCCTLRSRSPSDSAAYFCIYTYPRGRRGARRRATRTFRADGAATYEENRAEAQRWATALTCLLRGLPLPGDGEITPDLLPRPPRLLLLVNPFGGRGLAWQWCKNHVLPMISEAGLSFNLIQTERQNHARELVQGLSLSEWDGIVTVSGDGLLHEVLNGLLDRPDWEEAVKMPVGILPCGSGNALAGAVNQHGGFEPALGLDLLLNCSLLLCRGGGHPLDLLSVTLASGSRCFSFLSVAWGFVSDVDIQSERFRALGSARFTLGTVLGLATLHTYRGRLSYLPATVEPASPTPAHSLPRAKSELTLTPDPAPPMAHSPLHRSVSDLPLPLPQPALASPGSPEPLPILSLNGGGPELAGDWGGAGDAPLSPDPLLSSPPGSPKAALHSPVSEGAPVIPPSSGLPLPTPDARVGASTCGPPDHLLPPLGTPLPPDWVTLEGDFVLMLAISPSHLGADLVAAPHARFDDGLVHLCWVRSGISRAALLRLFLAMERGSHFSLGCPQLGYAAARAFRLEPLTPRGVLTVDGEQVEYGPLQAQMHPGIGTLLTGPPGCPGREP
The conditions noted are these: at 0.1 µM.

Experiment [3] deals with T1, Sphingosine kinase 2 (Homo sapiens). The conditions noted are these: at 1 µM.
In experiment [4] the target is Casein kinase II subunit alpha (Homo sapiens) (UniProt P68400). The conditions noted are these: at 0.1 µM.
For experiment [5] the target is unchanged. The conditions noted are these: at 1 µM.
The target in experiment [6] is T2, Inhibitor of nuclear factor kappa-B kinase subunit alpha (Homo sapiens) (UniProt O15111).
T2 sequence (whole entry): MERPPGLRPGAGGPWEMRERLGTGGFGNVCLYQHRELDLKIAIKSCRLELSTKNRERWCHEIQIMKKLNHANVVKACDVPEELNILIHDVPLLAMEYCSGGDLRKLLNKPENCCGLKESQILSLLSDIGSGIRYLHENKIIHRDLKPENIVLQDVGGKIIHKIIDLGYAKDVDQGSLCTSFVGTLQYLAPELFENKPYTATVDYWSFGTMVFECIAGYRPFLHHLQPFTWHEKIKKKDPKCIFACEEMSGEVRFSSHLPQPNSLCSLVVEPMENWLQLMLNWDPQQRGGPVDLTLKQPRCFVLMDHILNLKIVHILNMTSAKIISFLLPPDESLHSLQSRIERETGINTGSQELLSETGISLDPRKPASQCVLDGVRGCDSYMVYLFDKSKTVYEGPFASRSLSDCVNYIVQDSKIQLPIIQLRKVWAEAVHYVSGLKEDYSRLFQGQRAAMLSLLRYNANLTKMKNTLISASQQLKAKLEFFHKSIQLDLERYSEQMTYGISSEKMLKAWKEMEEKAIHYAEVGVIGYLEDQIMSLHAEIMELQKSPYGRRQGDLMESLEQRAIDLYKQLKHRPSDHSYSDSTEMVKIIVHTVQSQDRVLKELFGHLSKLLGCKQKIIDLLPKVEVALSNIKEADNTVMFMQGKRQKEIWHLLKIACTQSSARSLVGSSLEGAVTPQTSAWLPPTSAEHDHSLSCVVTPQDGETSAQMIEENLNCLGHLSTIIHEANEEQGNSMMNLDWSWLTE
The settings on record: at 0.1 µM.

Experiment [7] concerns the target T2, Inhibitor of nuclear factor kappa-B kinase subunit alpha (Homo sapiens). The conditions noted are these: at 1 µM.
Experiment [8] has as its target T3, Inhibitor of nuclear factor kappa-B kinase subunit beta (Homo sapiens) (UniProt O14920).
T3 sequence (whole entry): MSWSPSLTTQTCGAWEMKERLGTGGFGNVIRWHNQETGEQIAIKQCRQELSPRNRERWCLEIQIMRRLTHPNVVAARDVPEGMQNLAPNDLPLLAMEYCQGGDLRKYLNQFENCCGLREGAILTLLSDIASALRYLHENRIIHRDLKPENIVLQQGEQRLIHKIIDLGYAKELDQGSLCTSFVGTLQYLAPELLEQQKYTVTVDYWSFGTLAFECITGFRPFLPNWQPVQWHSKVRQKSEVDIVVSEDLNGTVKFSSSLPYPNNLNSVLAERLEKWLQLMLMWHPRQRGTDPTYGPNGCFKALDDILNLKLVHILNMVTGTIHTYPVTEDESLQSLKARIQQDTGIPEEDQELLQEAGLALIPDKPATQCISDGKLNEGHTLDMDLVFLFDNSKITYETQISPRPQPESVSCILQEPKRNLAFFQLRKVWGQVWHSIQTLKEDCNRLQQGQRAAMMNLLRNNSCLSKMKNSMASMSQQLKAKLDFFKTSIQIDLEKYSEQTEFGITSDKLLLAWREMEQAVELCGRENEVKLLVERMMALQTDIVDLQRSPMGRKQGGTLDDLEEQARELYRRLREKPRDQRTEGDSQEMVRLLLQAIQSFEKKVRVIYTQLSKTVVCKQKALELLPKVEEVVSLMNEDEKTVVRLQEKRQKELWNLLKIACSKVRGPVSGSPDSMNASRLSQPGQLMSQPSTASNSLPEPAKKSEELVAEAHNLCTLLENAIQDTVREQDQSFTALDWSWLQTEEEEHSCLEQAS
The settings on record: at 0.1 µM.

Experiment [9] addresses T3, Inhibitor of nuclear factor kappa-B kinase subunit beta (Homo sapiens). The settings on record: at 1 µM.
The target in experiment [10] is T4, Inhibitor of nuclear factor kappa-B kinase subunit epsilon (Homo sapiens) (UniProt Q14164).
T4 sequence (whole entry): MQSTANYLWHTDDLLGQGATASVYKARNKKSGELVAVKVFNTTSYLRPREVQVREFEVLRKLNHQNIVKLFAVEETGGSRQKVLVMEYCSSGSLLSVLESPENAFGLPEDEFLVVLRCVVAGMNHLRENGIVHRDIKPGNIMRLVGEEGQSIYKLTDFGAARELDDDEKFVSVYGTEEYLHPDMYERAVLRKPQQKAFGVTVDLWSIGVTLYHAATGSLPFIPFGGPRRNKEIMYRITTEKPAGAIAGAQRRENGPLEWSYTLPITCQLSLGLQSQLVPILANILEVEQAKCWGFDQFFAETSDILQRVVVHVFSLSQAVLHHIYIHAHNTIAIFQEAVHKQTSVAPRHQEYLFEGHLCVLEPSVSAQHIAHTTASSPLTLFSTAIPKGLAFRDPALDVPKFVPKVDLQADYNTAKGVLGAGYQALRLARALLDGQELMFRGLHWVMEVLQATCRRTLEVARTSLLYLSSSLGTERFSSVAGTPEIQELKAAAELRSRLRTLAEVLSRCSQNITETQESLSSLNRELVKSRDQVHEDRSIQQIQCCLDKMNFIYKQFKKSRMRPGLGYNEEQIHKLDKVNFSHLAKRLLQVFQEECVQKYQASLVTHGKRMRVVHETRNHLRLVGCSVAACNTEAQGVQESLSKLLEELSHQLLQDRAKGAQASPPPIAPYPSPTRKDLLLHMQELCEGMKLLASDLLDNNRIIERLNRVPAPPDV
The conditions noted are these: at 0.1 µM.

The target of experiment [11] is T4, Inhibitor of nuclear factor kappa-B kinase subunit epsilon (Homo sapiens). The conditions noted are these: at 1 µM.
The target in experiment [12] is T5, Serine/threonine-protein kinase Nek1 (Homo sapiens) (UniProt Q96PY6).
T5 sequence (whole entry): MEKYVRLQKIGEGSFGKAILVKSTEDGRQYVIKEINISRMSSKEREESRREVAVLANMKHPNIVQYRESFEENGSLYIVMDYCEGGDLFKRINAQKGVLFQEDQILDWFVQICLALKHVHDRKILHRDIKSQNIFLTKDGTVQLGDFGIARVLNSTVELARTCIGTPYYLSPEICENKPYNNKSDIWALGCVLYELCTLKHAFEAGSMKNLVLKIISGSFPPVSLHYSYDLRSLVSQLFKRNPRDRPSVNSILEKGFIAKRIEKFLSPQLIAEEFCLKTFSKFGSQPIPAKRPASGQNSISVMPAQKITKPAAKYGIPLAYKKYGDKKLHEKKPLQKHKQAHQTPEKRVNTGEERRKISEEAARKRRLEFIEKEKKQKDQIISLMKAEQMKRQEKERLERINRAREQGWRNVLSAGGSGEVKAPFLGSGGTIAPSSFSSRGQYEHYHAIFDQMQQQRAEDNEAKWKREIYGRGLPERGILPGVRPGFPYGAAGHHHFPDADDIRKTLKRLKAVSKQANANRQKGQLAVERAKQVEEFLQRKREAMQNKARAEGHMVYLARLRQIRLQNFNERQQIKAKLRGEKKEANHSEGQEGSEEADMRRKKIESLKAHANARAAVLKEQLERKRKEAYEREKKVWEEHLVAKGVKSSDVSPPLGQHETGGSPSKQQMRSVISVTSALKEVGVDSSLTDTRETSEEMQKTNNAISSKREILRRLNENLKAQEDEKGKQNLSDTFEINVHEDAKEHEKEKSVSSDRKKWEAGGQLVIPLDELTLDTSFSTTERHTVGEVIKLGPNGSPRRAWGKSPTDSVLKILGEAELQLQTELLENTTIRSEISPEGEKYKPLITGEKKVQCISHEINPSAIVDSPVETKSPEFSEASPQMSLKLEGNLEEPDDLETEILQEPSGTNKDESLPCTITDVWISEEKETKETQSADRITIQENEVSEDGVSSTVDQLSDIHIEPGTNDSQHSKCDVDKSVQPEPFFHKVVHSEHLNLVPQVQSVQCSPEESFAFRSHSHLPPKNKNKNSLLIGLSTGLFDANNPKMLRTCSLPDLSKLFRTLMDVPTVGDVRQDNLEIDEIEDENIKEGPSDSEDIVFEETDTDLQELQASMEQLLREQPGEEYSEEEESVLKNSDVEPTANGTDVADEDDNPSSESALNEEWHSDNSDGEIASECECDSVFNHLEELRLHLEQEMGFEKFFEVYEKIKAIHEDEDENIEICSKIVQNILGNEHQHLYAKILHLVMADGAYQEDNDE
The conditions noted are these: at 0.1 µM.

The target of experiment [13] is T5, Serine/threonine-protein kinase Nek1 (Homo sapiens). The conditions noted are these: at 1 µM.
In experiment [14] the target is T6, Serine/threonine-protein kinase Nek2 (Homo sapiens) (UniProt P51955).
T6 sequence (whole entry): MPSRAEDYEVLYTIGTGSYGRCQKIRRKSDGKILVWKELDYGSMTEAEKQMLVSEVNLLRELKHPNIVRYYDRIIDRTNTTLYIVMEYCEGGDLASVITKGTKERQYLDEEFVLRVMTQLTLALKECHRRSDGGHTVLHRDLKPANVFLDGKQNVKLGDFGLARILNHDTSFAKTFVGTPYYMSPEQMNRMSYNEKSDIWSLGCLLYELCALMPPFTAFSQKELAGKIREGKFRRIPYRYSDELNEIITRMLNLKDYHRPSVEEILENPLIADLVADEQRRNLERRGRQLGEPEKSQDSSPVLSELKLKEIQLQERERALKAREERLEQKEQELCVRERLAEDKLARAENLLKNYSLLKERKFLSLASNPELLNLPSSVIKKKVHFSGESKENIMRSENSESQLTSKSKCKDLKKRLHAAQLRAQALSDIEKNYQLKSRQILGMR
The settings on record: at 0.1 µM.

Experiment [15] has as its target T6, Serine/threonine-protein kinase Nek2 (Homo sapiens). The conditions noted are these: at 1 µM.
The target of experiment [16] is Serine/threonine-protein kinase Nek6 (Homo sapiens) (UniProt Q9HC98). The conditions noted are these: at 0.1 µM.
The target is the same in experiment [17]. The settings on record: at 1 µM.
Experiment [18] addresses Serine/threonine-protein kinase Nek7 (Homo sapiens) (UniProt Q8TDX7). The settings on record: at 0.1 µM.
For experiment [19] the target is unchanged. The settings on record: at 1 µM.
In experiment [20] the target is T7, Serine/threonine-protein kinase Nek9 (Homo sapiens) (UniProt Q8TD19).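 Also: reported value is the mean percent inhibition of NEK9.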
T7 sequence (whole entry): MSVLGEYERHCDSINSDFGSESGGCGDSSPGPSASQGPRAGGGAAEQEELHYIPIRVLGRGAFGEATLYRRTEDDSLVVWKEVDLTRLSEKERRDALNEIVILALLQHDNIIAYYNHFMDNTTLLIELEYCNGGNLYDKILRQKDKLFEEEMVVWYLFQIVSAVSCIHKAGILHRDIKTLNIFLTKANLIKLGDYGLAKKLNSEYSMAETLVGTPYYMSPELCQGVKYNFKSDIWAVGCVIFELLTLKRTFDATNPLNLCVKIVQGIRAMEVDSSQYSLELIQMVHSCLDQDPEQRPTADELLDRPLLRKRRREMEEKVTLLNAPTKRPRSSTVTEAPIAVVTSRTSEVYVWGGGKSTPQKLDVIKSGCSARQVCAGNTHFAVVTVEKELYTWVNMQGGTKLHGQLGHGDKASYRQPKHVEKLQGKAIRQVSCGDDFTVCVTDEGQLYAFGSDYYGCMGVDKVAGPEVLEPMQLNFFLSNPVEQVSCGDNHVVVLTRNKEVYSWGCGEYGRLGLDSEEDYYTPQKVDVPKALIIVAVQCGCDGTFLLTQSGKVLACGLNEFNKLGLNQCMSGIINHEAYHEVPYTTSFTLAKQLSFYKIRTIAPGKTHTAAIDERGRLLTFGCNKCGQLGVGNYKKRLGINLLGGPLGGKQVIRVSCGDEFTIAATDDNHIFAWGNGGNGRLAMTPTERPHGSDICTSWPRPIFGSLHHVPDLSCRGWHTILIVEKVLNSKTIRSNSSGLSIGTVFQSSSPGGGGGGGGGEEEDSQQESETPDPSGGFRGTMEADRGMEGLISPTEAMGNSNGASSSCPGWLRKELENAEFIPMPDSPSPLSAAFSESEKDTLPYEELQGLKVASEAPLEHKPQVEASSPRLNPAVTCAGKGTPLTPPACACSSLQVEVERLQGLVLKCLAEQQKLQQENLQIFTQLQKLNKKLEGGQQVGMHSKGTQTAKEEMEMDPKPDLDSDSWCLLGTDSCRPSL
The conditions noted are these: at 0.1 µM.

Chain of Serine/threonine-protein kinase Nek7 (Homo sapiens) (Q8TDX7 whole entry, looked up): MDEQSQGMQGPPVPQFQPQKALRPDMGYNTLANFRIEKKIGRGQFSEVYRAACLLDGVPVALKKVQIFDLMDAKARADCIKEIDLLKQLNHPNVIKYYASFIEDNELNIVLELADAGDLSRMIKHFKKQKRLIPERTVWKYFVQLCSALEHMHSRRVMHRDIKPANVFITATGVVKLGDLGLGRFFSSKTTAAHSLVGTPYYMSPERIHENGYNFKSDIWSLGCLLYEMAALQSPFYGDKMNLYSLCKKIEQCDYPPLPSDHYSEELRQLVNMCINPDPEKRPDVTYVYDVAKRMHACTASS
Chain of Serine/threonine-protein kinase Nek6 (Homo sapiens) (Q9HC98 whole entry): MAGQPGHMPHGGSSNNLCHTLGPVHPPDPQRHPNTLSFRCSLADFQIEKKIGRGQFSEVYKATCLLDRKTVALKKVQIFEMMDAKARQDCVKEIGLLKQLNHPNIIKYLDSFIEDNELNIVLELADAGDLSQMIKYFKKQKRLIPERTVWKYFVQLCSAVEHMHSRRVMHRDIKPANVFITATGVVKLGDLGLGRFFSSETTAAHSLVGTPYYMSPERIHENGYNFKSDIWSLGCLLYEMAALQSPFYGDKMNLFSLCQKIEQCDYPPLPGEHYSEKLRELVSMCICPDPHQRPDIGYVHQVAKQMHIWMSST
Chain of Casein kinase II subunit alpha (Homo sapiens) (P68400 whole entry, looked up): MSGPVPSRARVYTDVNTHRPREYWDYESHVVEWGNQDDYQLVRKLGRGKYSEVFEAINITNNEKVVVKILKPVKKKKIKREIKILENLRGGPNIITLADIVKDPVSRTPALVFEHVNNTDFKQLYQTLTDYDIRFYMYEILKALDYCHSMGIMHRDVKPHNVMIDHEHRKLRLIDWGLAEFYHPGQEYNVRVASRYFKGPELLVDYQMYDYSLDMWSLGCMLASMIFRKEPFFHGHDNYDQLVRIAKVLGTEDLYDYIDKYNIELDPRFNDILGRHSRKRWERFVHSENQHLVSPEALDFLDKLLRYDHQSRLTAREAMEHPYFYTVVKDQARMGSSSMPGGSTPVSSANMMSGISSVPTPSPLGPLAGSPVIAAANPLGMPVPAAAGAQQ
Chain of Sphingosine kinase 1 (Homo sapiens) (Q9NYA1 whole entry): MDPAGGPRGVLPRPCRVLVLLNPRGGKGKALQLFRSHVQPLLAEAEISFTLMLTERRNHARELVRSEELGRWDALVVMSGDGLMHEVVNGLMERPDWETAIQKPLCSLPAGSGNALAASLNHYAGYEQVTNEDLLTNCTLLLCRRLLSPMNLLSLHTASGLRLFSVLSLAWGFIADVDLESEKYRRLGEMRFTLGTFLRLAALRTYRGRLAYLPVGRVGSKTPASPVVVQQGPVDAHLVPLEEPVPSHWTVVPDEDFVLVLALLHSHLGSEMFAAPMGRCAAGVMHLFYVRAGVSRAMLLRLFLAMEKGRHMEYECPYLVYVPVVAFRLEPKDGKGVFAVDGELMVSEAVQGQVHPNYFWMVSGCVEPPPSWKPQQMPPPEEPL

For `CNC(=O)c1cncc(/C=C/c2ccccc2Cl)c1`, the inhibition was -2.41% in [1]; 0.11% in [2]; -0.01% in experiment [3]; 0.75% in experiment [4]; 8.72% in experiment [5]; 2.99% in [6]. Besides, the inhibition in experiment [7] is -3.09%; in experiment [8], -0.46%; in [9] it was 1.87%; in [10], 2.76%; in experiment [11], 2.69%; in experiment [12] it was -0.35%. The inhibition was 1.83% in [13]; -0.6% in experiment [14]; -0.78% in experiment [15]; 1.4% in experiment [16]; 5.65% in [17]; -1.23% in [18]. For the same compound, the results for the inhibition in [19] and in experiment [20] were -1.28% and 1.21%, respectively.
